# According to PubChem BioAssay (Tox21):
# Results filed as inconclusive are left out. A call without a number means that no potency is given here. Unmarked numbers belong to inactive results. The source made the active and inactive calls. The call rests on the fitted dose curve.
# Target: Thyrotropin receptor (Homo sapiens) (UniProt P16473)
# Assay: qHTS assay to identify small molecule antagonists of the thyroid stimulating hormone receptor (TSHR) signaling pathway (AID 1259385); further: nearly all actives have a fitted effect of over 20% in size
# Conditions: TSHR-HEK293 cAMP HTRF, TSH-stimulated antagonist mode; series mostly up to 92.4 µM
# Text: U.S. Tox21 Program National Center for Advancing Translational Sciences [NCATS] NIH Chemical Genomics Center [NCGC] U.S. Environmental Protection Agency [EPA] National Institutes of Environmental Health Sciences [NIEHS] National Toxicology Program [NTP] U.S. Food and Drug Administration [FDA] Tox21 Assay Overview: TSHR is the receptor for thyrotropin (thyroid stimulating hormone or TSH), a member of the glycoprotein hormone family. TSH is released by the anterior pituitary gland and is the main regulator of thyroid gland growth and development. Upon binding circulating thyrotropin, a G-protein signal cascade activates adenylyl cyclase and […] cAMP concentration is increased. cAMP is a key second messenger involved extensively in cellular signal transduction pathways associated with the majority of G-protein coupled receptors (GPCRs). The activation of these GPCRs by neurotransmitters, lipids, nucleotides, peptides and hormones results in the activation or the inhibition of plasma membrane-bound adenylate cyclase through heterotrimeric G-proteins. A cell-based TSHR assay can be used to screen chemical compounds that modulate TSHR either in agonist or antagonist mode.
# Tox21 Assay Protocol Summary: TSHR-Hek293 cells were dispensed at 800 cells/4uL/well in 1536-well white plates using a Multidrop dispenser. After the assay plates were incubated at a 37C/5% CO2 incubator for 18 hrs, 23 nL of compounds dissolved in DMSO, positive controls or DMSO only was transferred to the assay plate by a pin tool, followed by 1 ul medium containing Ro20-1724. For the antagonist mode screening, 1 uL of TSH was added on the top of the cell/compound mixtures to achieve a final agonist concentration of 1.5 ng/mL. After 30 min of incubation at room temperature, 2.5 ul/well of cAMP-d2 and 2.5 ul/well of anti-cAMP-cryptate were added respectively into the assay plates using a Flying Reagent Dispenser. The plates were incubated at room temperature for 1 hr. The fluorescence intensity in the plates was measured using an Envision plate reader. Each test compound was measured at 15 concentrations and in triplicates.
# Thyrotropin receptor (Homo sapiens), sequence (P16473 whole entry, looked up): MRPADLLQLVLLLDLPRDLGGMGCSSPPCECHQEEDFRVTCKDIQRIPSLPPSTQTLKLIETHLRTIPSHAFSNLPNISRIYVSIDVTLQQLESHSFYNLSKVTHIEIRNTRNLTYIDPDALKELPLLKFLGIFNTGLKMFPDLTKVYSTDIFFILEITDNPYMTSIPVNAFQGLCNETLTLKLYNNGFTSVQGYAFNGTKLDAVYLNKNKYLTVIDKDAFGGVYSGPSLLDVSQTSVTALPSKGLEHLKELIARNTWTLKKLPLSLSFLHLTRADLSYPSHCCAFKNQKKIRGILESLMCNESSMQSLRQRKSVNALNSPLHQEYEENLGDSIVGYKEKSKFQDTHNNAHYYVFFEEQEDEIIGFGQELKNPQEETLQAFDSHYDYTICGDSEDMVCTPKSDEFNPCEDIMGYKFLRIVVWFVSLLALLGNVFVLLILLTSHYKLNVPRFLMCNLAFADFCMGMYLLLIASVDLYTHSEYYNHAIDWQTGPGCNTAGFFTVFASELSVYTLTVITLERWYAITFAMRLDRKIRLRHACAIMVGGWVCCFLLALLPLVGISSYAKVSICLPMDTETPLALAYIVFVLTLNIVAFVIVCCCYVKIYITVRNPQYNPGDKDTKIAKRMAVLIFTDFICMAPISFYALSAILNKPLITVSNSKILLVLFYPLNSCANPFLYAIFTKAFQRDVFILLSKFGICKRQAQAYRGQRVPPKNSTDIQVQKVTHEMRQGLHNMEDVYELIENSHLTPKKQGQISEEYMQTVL
Compound,"activity change, negative = inhibition",Potency
COC=O,4.44% [at 8.39 µM],–
CC(C)=CCC/C(C)=C/C=N/O,–,inactive
FC(F)(Cl)C(F)(Cl)Cl,–,inactive
O=[N+]([O-])c1ccc(Cl)cc1Cl,–,inactive
CCCCCC1CCC(=O)O1 (stereo not given),–,inactive
O=C(O)c1ccc2c(c1)nc(C(=O)NC1CCN(C3CC3)CC1)n2Cc1cc(-c2ccc(Cl)s2)on1,2.44% [at 19 µM],–
CCC(C)CCCC(C)(C)O (stereo not given),–,inactive
N#Cc1ccc(CC(=O)c2cccc(C(F)(F)F)c2)cc1,–,inactive
O=S(=O)(O)c1cc(Cl)c(Cl)cc1Cl,–,inactive
Cc1c(Cl)cccc1Nc1ccccc1C(=O)O,–,inactive
CCCCCCCCCCCCCCCCCCCl,0.518% [at 8.39 µM],–
O=C(O)c1ccccc1-n1cc(C(=O)O)c(=O)c2cc(Nc3c(F)cc(F)cc3Cl)c(Cl)cc21,–,inactive
COc1ccc(CN(CCN(C)C)c2ncccn2)cc1,–,inactive
COc1ccc(/C=C/S(=O)(=O)NC(=O)c2ccc(C)cc2Cl)cc1,–,inactive
CCCCCCC/C=C/C=O,–,inactive
CCCC1CCOC(C)S1 (stereo not given),–,inactive
CCCCCCCCCCCCCCCCN,–,inactive
CCc1c(C)[nH]c2c1C(=O)C(CN1CCOCC1)CC2 (stereo not given),–,inactive
O=C(O)c1ccccc1[N+](=O)[O-],–,inactive
C/C=C1\[C@H]2C=C(C)C[C@]1(N)c1ccc(=O)[nH]c1C2,–,inactive

Compound,"activity change, negative = inhibition",Potency
COC(=O)c1cc(Cl)ccc1[N+](=O)[O-],–,inactive
CC(C)(C(=O)O)c1ccc(C(O)CCCN2CCC(C(O)(c3ccccc3)c3ccccc3)CC2)cc1 (stereo not given),–,inactive
O=[N+]([O-])c1cccc(I)c1,–,inactive
Nc1ccc(-c2ccc(F)cc2)cc1,–,inactive
CC(CCl)OC(C)CCl (stereo not given),–,inactive
O=C1C=CCCC1,–,inactive
CCCCCCCCC(=O)OCC(C)OC(=O)CCCCCCCC (stereo not given),–,inactive
O=C(Nc1ccccc1)c1cc([N+](=O)[O-])ccc1Cl,–,inactive
CC(C)=CCCC(C)C=O (stereo not given),–,inactive
NC(=O)c1ccccc1C(N)=O,–,inactive
CCCCCO,–,inactive
COC(=O)/C=C/C(C)=C\C=C\C(C)=C\C=C\C=C(C)\C=C\C=C(C)\C=C\C(=O)O,–,inactive
COC(=O)Cc1cccc2ccccc12,–,inactive
O=Cc1ccc(Cl)c([N+](=O)[O-])c1,–,inactive
CCCN(C1CCN(C(=O)C2CCNCC2)CC1)[C@@H]1CCc2ccc(OC)cc2C1,–,inactive
COc1cccc([C@H](O)C2CCN(CCc3ccc(F)cc3)CC2)c1OC,–,inactive
Clc1cc(Cl)c2c(c1)N=C1CCCCCN1C2,–,inactive
CCCCCCCCCCCCCCCCC(=O)O,–,inactive
O=C(OCCCCCOC(=O)c1ccccc1)c1ccccc1,–,inactive
CCCCOC(=O)CC#N,–,inactive
